In the library only some 1.2% were active in any assay of this set; here they are far more common.
EBV LMP1 NFkB: EBV LMP1-driven NF-kappaB luciferase reporter inhibitors, primary screen, cell-based, luminescence, single point | LMP1-induced NF-kappaB luciferase reporter cells | inhibition, % at 12.5 µM | 0.69% of 350,000 active; in the data active = inhibition above about 41%; inconclusive = no clear call, values can overlap the other calls;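 note: 0% = neutral control wells and 100% = reference inhibitor control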
NR5A2 inv ag: LRH-1 (NR5A2) inverse agonists, primary screen, cell-based, luminescence, HEK293T, StAR-luciferase reporter; Nuclear receptor subfamily 5 group A member 2 (Homo sapiens), O00482; LRH-1 transfected, 24 h; inhibition, % at 3.6 µM; 0.13% of 360,000 active; AID 602396, 2012;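 active = inhibition above the mean inhibition of all tested compounds plus 3 SD, cut at about 73% in these data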;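 note: 0% = DMSO wells and 100% = reporter-only cells lacking LRH-1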
Shn3 inh set2: reduction of Shn3 3'UTR firefly luciferase signal, primary screen, Schnurri-3 inhibitor project, cell-based, Clone20 osteoblasts, set 2; Clone20 osteoblast Shn3 3'UTR firefly luciferase, 24 h; inhibition, % at 12.5 µM; 0.52% of 360,000 active; AID 588674, 2011;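 active = mean inhibition of at least 75% with every replicate also reaching 75%; inconclusive = mean inhibition at least 75% but some replicate below; inactive = mean inhibition below 75%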;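 note: 0% = median of neutral control wells and 100% = pilot-screen positive control compound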
NCOA2 inhibitor: inhibition of GAL4-SRC2 driven luciferase reporter, primary screen, SRC2 inhibitor project, cell-based, luminescence; HEK293 GAL4-SRC2 luciferase reporter; AID 651957, 2012; Nuclear receptor coactivator 2 (Homo sapiens), Q15596; 0.17% of 370,000 active; inhibition, % at 9 µM;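 active = inhibition above the mean inhibition of all tested compounds plus 3 SD, set per campaign, cut at about 52% in these data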;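 note: 0% = DMSO treated cells and 100% = cells given Gossypol at 36 µM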
NCOA3 inh: SRC3 coactivator transcriptional activity inhibitors, primary screen, cell-based, luminescence; 0.17% of 360,000 active; inhibition, % at 3.6 µM; HEK293 GAL4-SRC3 luciferase reporter;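 active = inhibition above a per-campaign cutoff, the mean of all compounds plus 3 SD, cut at about 60% in these data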;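 note: 0% = DMSO-treated cells and 100% = gossypol-treated cells at 36 µM; higher means less SRC3-driven luciferase light from the GAL4 reporter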
SRC1 inh: SRC1 coactivator transcriptional activity inhibitors, primary screen, cell-based, luminescence. HEK293 GAL4-SRC1 luciferase reporter. Nuclear receptor coactivator 1 (Homo sapiens), Q15788. 0.12% of 360,000 active. inhibition, % at 3.6 µM;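 active = inhibition above the campaign mean plus 3 SD, with each screening campaign given its own cutoff, cut at about 60% in these data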;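 note: 0% = DMSO treated cells and 100% = gossypol at 36 µM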
* = called active by the depositor; ? = inconclusive; . = no result given; ! = not active in a repeat.

SMILES | EBV LMP1 NFkB | NR5A2 inv ag | Shn3 inh set2 | NCOA2 inhibitor | NCOA3 inh | SRC1 inh
CC1(C)Cc2c(ccc3ccccc23)/C(=C/C(=O)N2CCCCC2)N1 | 58.4* | -0.5 | 2.8 | 5.1 | -18.6 | 3.3
S=c1[nH]nc(-c2cccnc2)n1/N=C/c1ccccc1 | 3.4 | -8.7 | 0.4 | -7.7 | 12.1 | -10.4
CCN(CC)C(=S)Sc1c(-c2ccccc2)c2cc(Cl)ccc2[nH]c1=O | -1.9 | 0.2 | 87.0* | 8.9 | -10.9 | -17.8
COc1ccc(-c2cc(C)nc(SCc3cccc(C(=O)O)c3)n2)cc1 | -3.9 | 12.7 | -11.8 | -3.6 | 14.7 | 3.7
C=CCn1c(O)c(N=NC(=S)Nc2ccccc2C)c2cc(S(=O)(=O)N3CCOCC3)ccc21 | 43.0* | 9.0 | 42.7 | 8.0 | -0.6 | 5.6
O=C1CCC2(CCCCC2)N1CCCO | . | . | . | -3.3 | . | .
CC[n+]1c(C=C2C=C(C)OC(C)=C2)sc2ccccc21 | 14.3 | 75.6* | 77.4 | -58.2 | 67.9* | 52.8
C=CCN1C(=O)[C@H](CC(=O)NCC2CCCCC2)[C@@]2(C(=O)OCC)CCCC=C12 | . | . | . | 13.7 | . | .
O=S1(=O)c2ccc(N3CCN(Cc4ccccc4F)CC3)cc2Oc2ccccc2CN1Cc1cn(Cc2ccc(C(F)(F)F)cc2)nn1 | . | . | . | 19.1 | . | .
COC(=O)C1=C(C)N(Cc2ccccc2C(F)(F)F)C(=NCc2ccc(OC)cc2)NC1c1ccc(C(F)(F)F)cc1 (stereo unspecified) | . | . | . | -13.3 | . | .
C/C(=N\NC(=O)c1ccncc1)c1cccs1 | -1.2 | 17.0 | -13.9 | -20.0 | -21.9 | -30.5
COc1cccc(C2=CC(=O)C[C@H](c3ccc4c(c3)OCO4)C2)c1 | 47.6* | 5.4 | 0.8 | . | 0.6 | -2.1
COc1ccc(CNS(=O)(=O)/C=C/c2ccccc2CNC(=O)OC(C)(C)C)cc1 | . | . | . | -0.5 | . | .
CCOC(=O)Cn1cc(CN2CCS(=O)(=O)N(Cc3ccccc3)C(C(=O)OC)C2)nn1 (stereo unspecified) | . | . | . | -33.7 | . | .
c1cc2c(cc1C1=NNC(=NC3CC3)SC1)OCCO2 | 84.0* | 24.7 | 81.0 | 60.7* | 65.8* | 56.6
CCN(CC)c1c([N+](=O)[O-])c(=O)n(C)c2ccccc12 | -6.2 | 9.2 | -7.8 | 7.1 | 6.2 | 8.8
Cc1cccc(NC(=O)Cn2cc(C(=O)C3CC3)c3ccccc32)c1C | 15.4 | 1.0 | 86.7* | 18.3 | 25.4 | -5.5
COc1ccc(C(=O)N/N=C(\c2ccccc2)c2ccccn2)cc1 | 22.1 | 48.3 | 86.7* | -6.7 | 29.3 | 22.7
Cc1nn(Cc2c(Cl)cccc2Cl)c(C)c1NC(=O)c1cn(-c2ccccc2)nc1-c1ccccc1 | -86.6 | 2.2 | 87.7* | . | 1.0 | -2.1
Oc1ccc(CN2CCc3ccccc3C2)c2cccnc12 | 82.2* | 13.6 | 84.4* | 20.1 | 13.1 | -0.8
Cn1c(=O)[nH]c(=O)c2c1nc(CN1CCOCC1)n2CCc1ccccc1 | 5.0 | 2.0 | -34.1 | -17.4 | 20.9 | 0.9
Cc1cnc(CN2CCc3c([nH]c4ccccc34)C2C2CCCCC2)[nH]1 (stereo unspecified) | 14.4 | 0.5 | 14.7 | 14.6 | 3.0 | -6.7
Cc1cc(O)c(C(C)C)cc1NC(=O)Nc1ccc([N+](=O)[O-])cc1 | -9.0 | -25.4 | 28.1 | -14.9 | -7.0 | -13.6
Oc1c(Cl)cc(Cl)c2cccnc12 | 5.1 | 1.1 | 16.5 | -0.9 | 0.1 | -8.0
COC(=O)c1ccc2nc(-c3cccc(N)c3)cn2c1 | 60.8* | -72.6 | 46.0 | 6.6 | -21.9 | -107.9
SMILES | EBV LMP1 NFkB | NR5A2 inv ag | Shn3 inh set2 | NCOA2 inhibitor | NCOA3 inh | SRC1 inh
O=C(Cc1cccc2ccccc12)Nc1ccc(-c2cc3ccccc3oc2=O)cc1 | 54.8* | 1.9 | 39.4 | 50.7 | 17.2 | 4.3
COC(=O)c1ccc2nc(-c3ccc(S(C)(=O)=O)cc3)cn2c1 | -18.0 | -25.6 | -39.6 | -16.9 | -76.0 | -47.5
CCn1c2ccccc2c2cc(NC(=O)COC(=O)c3cccc(F)c3)ccc21 | . | . | . | -4.5 | . | .
COC(=O)[C@]12C[C@H](CC(=O)NCC34CC5CC(CC(C5)C3)C4)C(=O)N(Cc3ccco3)C1=C[C@H](C1CCCC1)O[C@@H]2C | . | . | . | -24.8 | . | .
CC(C)(C)c1ccc(C(=O)Nc2ccc(NC(=O)C(=O)O)cc2)o1 | 3.6 | 11.0 | 2.5 | 58.7* | -22.1 | -4.6
COc1ccc(OC)c2[nH]c(C(=O)N/N=C/c3ccccc3O)cc12 | 23.4 | 21.3 | 92.6* | 31.9 | 33.6 | 9.7
COC(=O)C[C@H]1CC[C@H]2[C@H](COc3ccc(NS(=O)(=O)c4cccc(OC)c4)cc3C(=O)N2C)O1 | . | . | . | -1.1 | . | .
c1ccc(-c2cccc(-c3ccccn3)n2)nc1 | 52.9* | 97.6* | 87.6* | . | 83.6* | 80.6*
Cc1ccc(-c2cc(C(=O)N=Nc3c(O)[nH]c4ccccc34)[nH]n2)cc1C | . | . | . | -23.5 | . | .
COc1ccc(-n2c(SCC(=O)NC3CCCCCC3)nnc2-c2ccncc2)cc1 | . | . | . | 1.9 | . | .
CC1Cc2nc(SCC(=O)N3CCN(c4ccccc4)CC3)n(C)c(=O)c2S1 (stereo unspecified) | 77.2* | -3.1 | -0.3 | -3.9 | 7.0 | -3.1
CC(=O)NC(c1ccc(Cl)cc1Cl)c1ccc2cccnc2c1O (stereo unspecified) | 68.6* | 88.1* | 89.3* | 23.4 | 23.3 | 40.2
Cc1ccc(C)c(-c2nc3cc(N)ccc3o2)c1 | -12.5 | -17.5 | 20.4 | 55.1* | -8.2 | -13.6
COC(=O)[C@]12C[C@H](CC(=O)N3CCOCC3)C(=O)N(Cc3ccc(Cl)cc3Cl)C1=C[C@H](C(C)(C)C)O[C@@H]2C | . | . | . | -7.6 | . | .
O=C(NC(O)C(=O)c1ccccc1)c1ccccn1 (stereo unspecified) | 2.3 | 5.5 | -13.5 | -22.8 | -8.8 | -16.1
OCCNc1nc(Nc2ccc(Cl)cc2)nc(N2CCCC2)n1 | 1.8 | -7.4 | 87.4* | 22.2 | 4.0 | 5.1
C[C@@H]1COc2cccc(N3CCCC3)c2S(=O)(=O)N1 | . | . | . | -1.5 | . | .
CCC(C(=O)Nc1ccccc1N1CCCC1)c1cccc(OC)c1 (stereo unspecified) | . | . | . | -29.7 | . | .
CC[C@H](C)[C@@H]1NC(=O)[C@@H](CC(C)C)NC(=O)[C@H](C(C)C)NC(=O)[C@H]2CSSC[C@H](NC1=O)C(=O)N2 | . | 102.8* | 89.5* | 93.6* | 95.1* | 95.9*
COc1ccc(-c2cc(C(=O)NN=Cc3ccc(C)s3)[nH]n2)cc1 | . | . | . | -5.9 | . | .
O=C1C(Cl)=C(NCCc2ccccc2)C(=O)c2ccccc21 | -4.8 | -0.9 | 28.0 | -44.6 | -67.4 | -27.7
CC(=O)O[C@]1(C(C)=O)CC[C@H]2[C@@H]3C=C(C)C4=CC(=O)CC[C@@H]4[C@H]3CC[C@@]21C | 52.1* | 17.8 | 77.2 | -10.0 | -16.3 | 12.1
O=C(N/N=C/c1cccc2ccccc12)c1cc(C2CC2)[nH]n1 | 52.6* | -22.4 | -24.2 | -25.9 | -2.5 | -12.5
COc1ccc(C)cc1NCc1cccc(OC)c1OC | 3.9 | 11.8 | 2.0 | 8.9 | -15.9 | -19.6

Compound activity: PubChem, several laboratories
